Test results as given in PubChem BioAssay AID493012 (Sanford-Burnham Center for Chemical Genomics, 2011).
Hit rate of the full screen: of about 330,000 compounds, about 930 (0.28%) were called active.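 Rule for the calls: active = inhibition of at least 40% at 20 µM, with no more than 30% in the related APOBEC3A deaminase screen; inactive = the rest.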 The sample as a whole holds a higher share of actives than the screen did.

Biological target: DNA dC->dU-editing enzyme APOBEC-3G (Homo sapiens) (UniProt Q9HC16)
Test: APOBEC3G DNA deaminase inhibitors, primary screen, biochemical, fluorescence, single-stranded DNA substrate, uHTS (AID 493012);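 note: plate controls were DMSO wells with A3G for no effect and wells lacking A3G enzyme for full effect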
Conditions: recombinant A3G, ssDNA deamination FAM/TAMRA fluorescence; at 20 µM; stronger effect = higher value

Chain of DNA dC->dU-editing enzyme APOBEC-3G (Homo sapiens) (Q9HC16 whole entry, looked up): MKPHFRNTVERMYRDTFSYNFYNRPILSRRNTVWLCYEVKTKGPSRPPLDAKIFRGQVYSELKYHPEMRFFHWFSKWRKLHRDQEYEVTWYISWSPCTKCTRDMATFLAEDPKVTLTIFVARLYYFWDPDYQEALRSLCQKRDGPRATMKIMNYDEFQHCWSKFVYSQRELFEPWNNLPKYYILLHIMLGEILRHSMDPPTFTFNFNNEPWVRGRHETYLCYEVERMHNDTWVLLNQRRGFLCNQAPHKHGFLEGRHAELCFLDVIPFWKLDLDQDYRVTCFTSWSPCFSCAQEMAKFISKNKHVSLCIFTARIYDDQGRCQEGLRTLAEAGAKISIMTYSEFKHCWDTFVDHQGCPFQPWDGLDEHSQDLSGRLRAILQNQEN

Row | SMILES | inhibition
1 | CC(C)(C)NC(=O)Cn1cnc([N+](=O)[O-])n1 | -1.06% (inactive)
2 | O=C(CSc1ncccn1)NCCc1ccccc1 | -0.062% (inactive)
3 | Cc1ccc([N+](=O)[O-])c(OCCCNCC(C)O)c1 (stereo not given) | -8.53% (inactive)
4 | S=c1[nH]ccn1-c1ccc(Cl)cc1 | 69.9% (active)
5 | COc1ccc(NC(=O)c2sc(N3CCOCC3)nc2-c2ccccc2)c(OC)c1 | -6.69% (inactive)
6 | COc1ccc(NC(=O)c2oc3ccc(S(=O)(=O)N4CCOCC4)cc3c2C)cc1 | -7.26% (inactive)
7 | CC(=O)Nc1ccc(S(=O)(=O)Nc2ccc(N3CCCCC3)cc2)cc1 | -1.93% (inactive)
8 | CCOC(=O)c1ccc(Nc2cc3ccccc3c(=O)[nH]2)cc1 | -6.08% (inactive)
9 | Cn1c(=O)c2c(SCC(=O)NCC3CCCO3)nc(CC(C)(C)C)nc2n(C)c1=O (stereo not given) | -3.25% (inactive)
10 | CCOC(=O)NC(=O)C(=CNc1cccc(OC)c1)C(=O)NC(=O)OCC | -5.67% (inactive)
11 | COC(=O)COc1ccc(C2NC(=O)NC(C)=C2C(=O)NCc2ccccc2)cc1OC (stereo not given) | -1.01% (inactive)
12 | CN(C)c1nc(NN)nc(Nc2ccc(F)cc2)n1 | -0.168% (inactive)
13 | CCC(=O)Nc1ccccc1C(=O)N1CCN(Cc2ccccc2)CC1 | -6.48% (inactive)
14 | Cc1ccccc1N1CC(C(=O)Nc2ccc3c(c2)OCO3)CC1=O (stereo not given) | -5.81% (inactive)
15 | CCn1c(CNS(=O)(=O)c2ccc(Cl)cc2)n[nH]c1=S | 30.3% (inactive)
16 | CC(CN1CCCCC1)OC(=O)c1ccccc1Cl (stereo not given) | -6.81% (inactive)
17 | CC(C)C1Nc2c(C(=O)O)cccc2C(Nc2ccccc2C(=O)O)C1(C)C (stereo not given) | 3.35% (inactive)
18 | CCC(C)(C)NC(=O)c1cc([N+](=O)[O-])ccc1N1CCCCC1 | -0.515% (inactive)
19 | O=C(COc1cc(Cl)c(Cl)cc1Cl)NC(=O)NC1CCCC1 | -1.68% (inactive)
20 | Cc1ccnc(-n2sc3ccccc3c2=O)n1 | 87% (active)

Row | SMILES | inhibition
21 | Cc1ccc(S(=O)(=O)N2CCC(Oc3ccc(-n4cnnn4)cc3)CC2)cc1 | -1.49% (inactive)
22 | CC(=O)c1c(C)[nH]c(=S)c(C#N)c1-c1ccc(F)cc1 | 5.87% (inactive)
23 | CC(C)NC(=O)NNc1c(Cl)cncc1Cl | -7.21% (inactive)
24 | Cc1ccc(Sc2ccncc2S(N)(=O)=O)cc1 | -12.3% (inactive)
25 | COc1ccc(OC)c(NC(=O)c2sc3nc(C)cc(C)c3c2N)c1 | -11% (inactive)
26 | C=C(C)C(=O)Nc1cccc(C2=NOC3(C2)C[C@H](C(N)=O)N(C(=O)C(c2ccccc2)c2ccccc2)C3)c1 (stereo not given in full) | 53.1% (active)
27 | COc1cccc(C(=O)CC(=O)C(=O)Nc2ccc([N+](=O)[O-])cc2C)c1 | 51.3% (active)
28 | Cc1ccc(NCc2n[nH]c(=S)n2-c2ccccc2)cc1Cl | 10.6% (inactive)
29 | CCOC(=O)c1sc(=S)n2c1[nH]c(=O)c1ccc(C(=O)OC)cc12 | 41.3% (active)
30 | CCOC(=O)C(Sc1ncc(C#N)c(N)n1)C(C)C (stereo not given) | 1.62% (inactive)
31 | O=C(CN1CCN(C2CCS(=O)(=O)C2)CC1)N1N=C(c2ccc(Cl)cc2)CC1c1ccco1 (stereo not given) | -3.9% (inactive)
32 | N#CCC(=O)Nc1ccc(C(=O)OCC(=O)Nc2sc3c(c2C#N)CCCC3)cc1 | -9.04% (inactive)
33 | O=c1cnnc(Nc2ccccc2)[nH]1 | -1.93% (inactive)
34 | COc1cc(C2/C(=C(\O)c3ccc4c(c3)CC(C)O4)C(=O)C(=O)N2Cc2ccco2)ccc1O (stereo not given) | -3.83% (inactive)
35 | COc1ccccc1/C=C/C=N/n1c(-c2ccc(Cl)cc2Cl)n[nH]c1=S | -7.26% (inactive)
36 | CC(=O)N1CC[n+]2c(-c3ccc([N+](=O)[O-])cc3)csc21 | 54.4% (active)
37 | CCCCCC(O)c1cccc(OCc2ccc3ccccc3n2)c1 (stereo not given) | -6.99% (inactive)
38 | O=C(NCC(=O)N1CCCC(C(F)(F)F)C1)c1ccccc1F (stereo not given) | -2.23% (inactive)
39 | COc1ccc(OCc2n[nH]c(=S)n2N)cc1 | 59.6% (active)
40 | CN(c1ccccc1)S(=O)(=O)c1ccc(Cl)c(C(=O)NCCc2c[nH]c3ccccc23)c1 | -7.53% (inactive)

Row | SMILES | inhibition
41 | CCc1nnc(NC(=O)C2CCN(C(=O)c3ccccc3C)CC2)s1 | -4.15% (inactive)
42 | CC(C)NC(=O)NC(=O)COC(=O)c1ccc(NC(=O)CC#N)cc1 | -1.25% (inactive)
43 | Cc1nnc(SCC(=O)NNC(=O)c2ccc(Cl)cc2)n1CC1CCCO1 (stereo not given) | -0.693% (inactive)
44 | S=c1[nH]nc(-c2ccc(Cl)cc2)n1CC1CCCO1 (stereo not given) | 43.8% (active)
45 | NC(=O)C1CCN(C(=O)c2ccc(F)c(S(=O)(=O)N3CCOCC3)c2)CC1 | -4.4% (inactive)
46 | COc1ccc(OC)c(-n2c(-c3ccn[nH]3)n[nH]c2=S)c1 | 6.84% (inactive)
47 | S=c1[nH]nc(-c2cc(-c3ccccc3)n[nH]2)n1/N=C/c1c2ccccc2cc2ccccc12 | 43.4% (active)
48 | Cc1ccc(N2C(=O)CC(Sc3ncn[nH]3)C2=O)cc1 (stereo not given) | 28% (inactive)
49 | COCc1c(N)c(C)nc(Cl)c1C#N | 66.3% (active)
50 | CC(C)NC(=O)c1ccc(Sc2ccccc2)c([N+](=O)[O-])c1 | -2.3% (inactive)
51 | CCCc1nc2c(c(=O)c3ccccc3n2C)c(=O)n1C1CCCCCC1 | 2.29% (inactive)
52 | COc1c(C(C)C)oc2cc3oc(=O)ccc3cc12 | -10.3% (inactive)
53 | CCC(C)NC(=O)C1c2ccccc2Oc2ccccc21 (stereo not given) | -4.18% (inactive)
54 | Cn1c2ccccc2c(=O)c2c(=O)n(Cc3ccco3)c(COc3ccccc3)nc21 | 52.8% (active)
55 | Nc1nonc1-n1nnc(C(=O)N/N=C/c2ccc(Cl)cc2)c1-c1ccc2c(c1)OCO2 | 1.23% (inactive)
56 | CCOc1cc(C(=S)N2CCOCC2)ccc1O | 51.9% (active)
57 | O=[N+]([O-])c1ccccc1/C=N/n1c(COc2ccccc2)n[nH]c1=S | 34.8% (inactive)
58 | Cc1cc(-c2n[nH]c(=S)n2-c2ccc(C)c(C)c2)no1 | 45.2% (active)
59 | CCOc1ccc(CN2CCN(Cc3ccc4cc(F)ccc4n3)CC2CCO)cc1 (stereo not given) | -8.75% (inactive)
60 | CCC1Sc2ccc(S(=O)(=O)CCC(=O)NCc3cccs3)cc2NC1=O (stereo not given) | -2.6% (inactive)
